We go through 6 molecules from PubChem BioAssay AID1508601 (ICCB-Longwood Screening Facility, Harvard Medical School, 2020).

The whole screen tested about 5,700 compounds, of which about 85 (1%) were called active. No stated cut-off is given here; in the data, active means p53-positive nuclei above about 36% (passing the limit was not always enough); inactive means the rest. The full list was thinned out, with actives kept by preference.

Assay [1] in a line: nuclear p53 accumulation, HPV+ cells – imaging, p53-positive nuclei imaging, 24 h, 48 h (AID 1508601). The note with it: 24/48 h.
The target in assay [2] is Cellular tumor antigen p53 (Homo sapiens) (UniProt P04637). The description is as above. The settings on record: 24/48 h, stronger effect = higher value.
Sequence of Cellular tumor antigen p53 (Homo sapiens) (P04637 whole entry, looked up): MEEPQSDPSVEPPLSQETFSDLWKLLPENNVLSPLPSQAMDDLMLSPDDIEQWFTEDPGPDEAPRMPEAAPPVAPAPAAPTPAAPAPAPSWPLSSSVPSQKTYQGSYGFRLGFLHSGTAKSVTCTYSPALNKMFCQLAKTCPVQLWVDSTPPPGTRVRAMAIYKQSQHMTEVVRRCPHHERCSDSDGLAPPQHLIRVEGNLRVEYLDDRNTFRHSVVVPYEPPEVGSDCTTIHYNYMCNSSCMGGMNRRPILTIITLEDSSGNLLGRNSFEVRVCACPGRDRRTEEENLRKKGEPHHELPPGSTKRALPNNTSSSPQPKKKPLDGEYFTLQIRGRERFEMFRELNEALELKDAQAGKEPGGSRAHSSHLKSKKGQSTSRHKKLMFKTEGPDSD
The mark [3] stands for this setting: measured here: cell number at 24 h, Library stock concentration: 80 uM.
Where [4] appears, read: measured here: cell number at 24 h, Library stock concentration: 400 uM.
Setting [5] is: measured here: cell number at 24 h, Library stock concentration: 2 mM.
Where [6] appears, read: measured here: cell number at 24 h, Library stock concentration: 10 mM.
Where [7] appears, read: measured here: cell number at 48 h, Library stock concentration: 80 uM.
Where [8] appears, read: measured here: cell number at 48 h, Library stock concentration: 400 uM.
[9] abbreviates: measured here: cell number at 48 h, Library stock concentration: 2 mM.
The mark [10] stands for this setting: measured here: cell number at 48 h, Library stock concentration: 10 mM.
[11] abbreviates: Library stock concentration: 80 uM.
Setting [12] is: Library stock concentration: 400 uM.
The mark [13] stands for this setting: Library stock concentration: 2 mM.
The mark [14] stands for this setting: Library stock concentration: 10 mM.
Setting [15] is: measured here: p53 positive nuclei at 24 h, Library stock concentration: 80 uM.
The mark [16] stands for this setting: measured here: p53 positive nuclei at 24 h, Library stock concentration: 400 uM.
The mark [17] stands for this setting: measured here: p53 positive nuclei at 24 h, Library stock concentration: 2 mM.
Where [18] appears, read: measured here: p53 positive nuclei at 24 h, Library stock concentration: 10 mM.
Setting [19] is: measured here: cell number at 24 h, Library stock concentration: 3.33 mM.
Where [20] appears, read: measured here: cell number at 48 h, Library stock concentration: 3.33 mM.
Where [21] appears, read: Library stock concentration: 3.33 mM.
The mark [22] stands for this setting: measured here: p53 positive nuclei at 24 h, Library stock concentration: 3.33 mM.

For the molecule `CC(C)c1nn(-c2c(Cl)cccc2Cl)c2nc(Cc3ccc(OCCO)cc3)[nH]c(=O)c12`, the nuclei count, normalised in assay [1] (setting [3]) was determined as 64.8%; in assay [1] (setting [4]), 36%; in assay [1] (setting [5]), 26.2%; in assay [1] (setting [6]), 26.4%; in assay [1] (setting [7]), 50.6%; in assay [1] (setting [8]), 25.1%. In addition, the nuclei count, normalised was 17.9% in assay [1] (setting [9]) and 18.4% in assay [1] (setting [10]). For the same molecule, the p53-positive nuclei, normalised in assay [2] (setting [11]) was 27.9% (inactive); in assay [2] (setting [12]), 67% (active); in assay [2] (setting [13]), 32.9% (inactive); in assay [2] (setting [14]), 34.7% (inactive); in assay [2] (setting [15]), 18.6%; in assay [2] (setting [16]) it was 19.1%. Moreover, the p53-positive nuclei, normalised in assay [2] (setting [17]) was 6.59%; in assay [2] (setting [18]) it was 4.85%.
`COc1cc(OC)c2c(=O)[nH]c(-c3cc(C)c(OCCO)c(C)c3)nc2c1`: the nuclei count, normalised in assay [1] (measured here: cell number at 24 h, Library stock concentration: 46 uM) was determined as 114%; in assay [1] (measured here: cell number at 24 h, Library stock concentration: 278 uM) it was 107%; in assay [1] (measured here: cell number at 24 h, Library stock concentration: 1.67 mM), 118%; in assay [1] (setting [19]), 108%; in assay [1] (setting [6]), 109%; in assay [1] (measured here: cell number at 48 h, Library stock concentration: 46 uM) it was 111%. The nuclei count, normalised amounted to 108% in assay [1] (measured here: cell number at 48 h, Library stock concentration: 278 uM); 107% in assay [1] (measured here: cell number at 48 h, Library stock concentration: 1.67 mM); 103% in assay [1] (setting [20]); 108% in assay [1] (setting [10]). For the same molecule, the p53-positive nuclei, normalised is 0.0206% (inactive) in assay [2] (Library stock concentration: 46 uM); 0.323% (inactive) in assay [2] (Library stock concentration: 278 uM); 0.07% (inactive) in assay [2] (Library stock concentration: 1.67 mM); 0.152% (inactive) in assay [2] (setting [21]); -0.223% (inactive) in assay [2] (setting [14]); -0.102% in assay [2] (measured here: p53 positive nuclei at 24 h, Library stock concentration: 46 uM). For the same molecule, the p53-positive nuclei, normalised in assay [2] (measured here: p53 positive nuclei at 24 h, Library stock concentration: 278 uM) was 0.166%; in assay [2] (measured here: p53 positive nuclei at 24 h, Library stock concentration: 1.67 mM), -0.00477%; in assay [2] (setting [22]), 0.0179%; in assay [2] (setting [18]), -0.153%.
For `OC(c1cc(C(F)(F)F)nc2c(C(F)(F)F)cccc12)[C@H]1CCCCN1` (some centres undefined), the nuclei count, normalised in assay [1] (measured here: cell number at 24 h, Library stock concentration: 500 nM) came to 110%; in assay [1] (measured here: cell number at 24 h, Library stock concentration: 1.5 uM), 109%; in assay [1] (measured here: cell number at 24 h, Library stock concentration: 4.6 uM) it was 109%; in assay [1] (measured here: cell number at 24 h, Library stock concentration: 13.7 uM), 101%; in assay [1] (measured here: cell number at 24 h, Library stock concentration: 41 uM), 117%; in assay [1] (measured here: cell number at 24 h, Library stock concentration: 123 uM) it was 109%. Also, the nuclei count, normalised in assay [1] (measured here: cell number at 24 h, Library stock concentration: 370 uM) was 109%; in assay [1] (measured here: cell number at 24 h, Library stock concentration: 1.111 mM), 110%; in assay [1] (setting [19]) it was 95.3%; in assay [1] (measured here: cell number at 24 h, Library stock concentration: 3.333 mM), 112%; in assay [1] (setting [6]) it was 86.2%; in assay [1] (measured here: cell number at 48 h, Library stock concentration: 500 nM), 105%. For the same molecule, the nuclei count, normalised came to 105% in assay [1] (measured here: cell number at 48 h, Library stock concentration: 1.5 uM); 112% in assay [1] (measured here: cell number at 48 h, Library stock concentration: 4.6 uM); 103% in assay [1] (measured here: cell number at 48 h, Library stock concentration: 13.7 uM); 120% in assay [1] (measured here: cell number at 48 h, Library stock concentration: 41 uM); 113% in assay [1] (measured here: cell number at 48 h, Library stock concentration: 123 uM); 110% in assay [1] (measured here: cell number at 48 h, Library stock concentration: 370 uM). The nuclei count, normalised in assay [1] (measured here: cell number at 48 h, Library stock concentration: 1.111 mM) is 113%; in assay [1] (setting [20]) it was 94.9%; in assay [1] (measured here: cell number at 48 h, Library stock concentration: 3.333 mM) it was 116%; in assay [1] (setting [10]), 99.6%. The p53-positive nuclei, normalised in assay [2] (Library stock concentration: 500 nM) was -0.00517% (inactive); in assay [2] (Library stock concentration: 1.5 uM), -0.125% (inactive); in assay [2] (Library stock concentration: 4.6 uM), 0.0484% (inactive); in assay [2] (Library stock concentration: 13.7 uM), -0.00344% (inactive); in assay [2] (Library stock concentration: 41 uM) it was -0.185% (inactive); in assay [2] (Library stock concentration: 123 uM) it was -0.102% (inactive). Moreover, the p53-positive nuclei, normalised was -0.0936% (inactive) in assay [2] (Library stock concentration: 370 uM); -0.065% (inactive) in assay [2] (Library stock concentration: 1.111 mM); 4.69% (inactive) in assay [2] (setting [21]); -0.144% (inactive) in assay [2] (Library stock concentration: 3.333 mM); 1.04% (inactive) in assay [2] (setting [14]); 0.0755% in assay [2] (measured here: p53 positive nuclei at 24 h, Library stock concentration: 500 nM). In addition, the p53-positive nuclei, normalised is -0.239% in assay [2] (measured here: p53 positive nuclei at 24 h, Library stock concentration: 1.5 uM); -0.0294% in assay [2] (measured here: p53 positive nuclei at 24 h, Library stock concentration: 4.6 uM); -0.185% in assay [2] (measured here: p53 positive nuclei at 24 h, Library stock concentration: 13.7 uM); -0.239% in assay [2] (measured here: p53 positive nuclei at 24 h, Library stock concentration: 41 uM); -0.134% in assay [2] (measured here: p53 positive nuclei at 24 h, Library stock concentration: 123 uM); -0.187% in assay [2] (measured here: p53 positive nuclei at 24 h, Library stock concentration: 370 uM). Moreover, the p53-positive nuclei, normalised in assay [2] (measured here: p53 positive nuclei at 24 h, Library stock concentration: 1.111 mM) is -0.0384%; in assay [2] (setting [22]) it was 2.85%; in assay [2] (measured here: p53 positive nuclei at 24 h, Library stock concentration: 3.333 mM), -0.036%; in assay [2] (setting [18]), 1.37%.
As for `COC(=O)C1C(O)CC[C@H]2CN3CCc4c([nH]c5ccccc45)[C@@H]3C[C@H]12` (some centres undefined), the nuclei count, normalised in assay [1] (setting [19]) worked out at 104%; in assay [1] (setting [20]) it was 106%. The results for the p53-positive nuclei, normalised in assay [2] (setting [21]) and in assay [2] (setting [22]) were -0.11% (inactive) and -0.356%, respectively.
Consider `CCCCCCCCCCCCCCP(=O)(O)O`, for which the nuclei count, normalised was 105% in assay [1] (measured here: cell number at 24 h, concentration not given here) and 107% in assay [1] (measured here: cell number at 48 h, concentration not given here). The p53-positive nuclei, normalised in assay [2] (concentration not given here) was -0.0194% (inactive); in assay [2] (measured here: p53 positive nuclei at 24 h, concentration not given here), -0.0488%.
Turning to `COc1ccc(N(C(=O)Nc2c(C)cccc2C)c2cc(Nc3ccc(N4CCN(C)CC4)cc3OC)ncn2)c(OC)c1`, the nuclei count, normalised in assay [1] (setting [3]) came to 104%; in assay [1] (setting [4]), 93.8%; in assay [1] (setting [5]), 82.3%; in assay [1] (setting [6]) it was 66%; in assay [1] (setting [7]), 104%; in assay [1] (setting [8]), 90.4%. Further, the nuclei count, normalised in assay [1] (setting [9]) was 64.8%; in assay [1] (setting [10]), 66.4%. For the same molecule, the p53-positive nuclei, normalised in assay [2] (setting [11]) was -0.0182% (inactive); in assay [2] (setting [12]) it was -0.151% (inactive); in assay [2] (setting [13]) it was -0.0629% (inactive); in assay [2] (setting [14]), 0.104% (inactive); in assay [2] (setting [15]), -0.103%; in assay [2] (setting [16]) it was -0.0385%. Further, the p53-positive nuclei, normalised in assay [2] (setting [17]) is -0.0916%; in assay [2] (setting [18]) it was -0.0741%.
